In PubChem BioAssay (Tox21):
The source made the active and inactive calls. Calls follow the shape of the dose curve; as a rule, active = well fitted curve in the direction sought with a large enough effect in the repeat runs; inconclusive = weak or mixed curves; inactive = flat fitted curve, though single readings scatter.

Test: qHTS assay to test for compound auto fluorescence at 590 nm (red) in HepG2 cell free culture (AID 720684)
Conditions: cell-free medium autofluorescence, red 540/590 nm; series mostly up to 91.3 µM
Source text: U.S. Tox21 Program National Center for Advancing Translational Sciences [NCATS] NIH Chemical Genomics Center [NCGC] U.S. Environmental Protection Agency [EPA] National Institutes of Environmental Health Sciences [NIEHS] National Toxicology Program [NTP] U.S. Food and Drug Administration [FDA] Tox21 Assay Overview: Compound auto fluorescence often interferes with screening of the compound library against various biological targets and signaling pathways. Some of these compounds may have fluorophoric properties. Such properties may interfere with the assay outputs resulting in false positives and/or negatives. To decrease such complications and ensure the compound activities are relevant in terms of biological response, the Tox21 10K compound library was screened for auto fluorescence. From the fluorophores used as reporter signals in our screening assays, the auto fluorescence equivalencies of compounds against three fluorophores have been evaluated: Triamterene, Fluorescein and Rose Bengal sodium for blue, green and red fluorescence, respectively. The fluorescence intensities were measured using Excitation/Emission wavelengths at 405/460nm, 485/535nm and 540/590nm for blue, green and red labels, respectively. This assay includes the red fluorescence data.
Tox21 Assay Protocol Summary: 5 uL of culture medium (MEM containing 10% FBS) per well was dispensed into black wall/clear bottom 1536-well plates using a Multidrop Combi Dispenser (ThermoFisher Scientific, Waltham, MA). After 23 nL compound or DMSO vehicle was transferred into assay plate by a pintool work station (Kalypsys, San Diego, CA), fluorescence intensities in the assay plates were measured by an Envision (PerkinElmer, Shelton, CT) plate reader using three labels for measuring blue, green and red fluorescence at […] 460, 535 and 590nm respectively.

SMILES	outcome
CCOc1cc(Oc2ccc(C(F)(F)F)cc2Cl)ccc1[N+](=O)[O-]	inactive
CCCCN(CC)c1c([N+](=O)[O-])cc(C(F)(F)F)cc1[N+](=O)[O-]	inactive
CC(C)N(C(=O)SCC(Cl)=C(Cl)Cl)C(C)C	inactive
c1ccc(N=Nc2ccccc2)cc1	inactive
CC(C)NC(C)C	inactive
CCC(C)c1cc([N+](=O)[O-])cc([N+](=O)[O-])c1O (stereo not given)	inactive
C=CCN(CC=C)C(=O)C(Cl)Cl	inactive
Cc1ccc(OP(=O)(Oc2ccc(C)cc2)Oc2ccc(C)cc2)cc1	inactive
CCCCNC(=O)n1c(NC(=O)OC)nc2ccccc21	inactive
CC(C)Oc1cc(-n2nc(C(C)(C)C)oc2=O)c(Cl)cc1Cl	inactive
O=c1oc2ccccc2c(O)c1C(CC(O)c1ccc(-c2ccc(Br)cc2)cc1)c1ccccc1 (stereo not given)	inactive
CCOP(=S)(OCC)O/N=C(\C#N)c1ccccc1	inactive
CCCCN(CCCC)N=O	inactive
N#CCCCl	inactive
Oc1ccc(-c2ccccc2)cc1	inactive
C#C[C@]1(O)CC[C@H]2[C@@H]3CCC4=CC(=O)CC[C@]4(C)[C@H]3CC[C@@]21C	inactive
O=[N+]([O-])c1cccc2ccccc12	inactive
Nc1ccncc1	inactive
C=C(C)[C@H]1Cc2c(ccc3c2O[C@@H]2COc4cc(OC)c(OC)cc4[C@@H]2C3=O)O1	inactive
N[C@@H](Cc1ccc(N(CCCl)CCCl)cc1)C(=O)O	inactive

SMILES	outcome
CN(C)c1ccc(C(=O)c2ccc(N(C)C)cc2)cc1	inactive
Clc1nc(Cl)nc(Cl)n1	inactive
O=C(CCl)c1ccccc1	inactive
CN(C)C(=O)Nc1ccc(Cl)cc1	inactive
Oc1cc(Cl)ccc1Oc1ccc(Cl)cc1Cl	inactive
Cc1cccc(N)c1N	inactive
Nc1c(Cl)cc([N+](=O)[O-])cc1Cl	inactive
NCc1cccnc1	inactive
N#Cc1cc(Br)c(O)c(Br)c1	inactive
NC(=S)Nc1ccccc1	inactive
CC(C)=CC1C(C(=O)OCc2coc(Cc3ccccc3)c2)C1(C)C (stereo not given)	inactive
Oc1c(Cl)c(Cl)c(Cl)c(Cl)c1Cl	inactive
CC(C)(OOC(C)(C)c1ccccc1)c1ccccc1	inactive
O=C(O)C(F)(F)C(F)(F)C(F)(F)C(F)(F)C(F)(F)C(F)(F)C(F)(F)F	inactive
CC1(C)C(C=C(Cl)Cl)C1C(=O)OC(C#N)c1cccc(Oc2ccccc2)c1 (stereo not given)	inactive
CCCCC(CC)COC(=O)Cl (stereo not given)	inactive
Nc1ccc(-c2ccc(N)c(N)c2)cc1N	inactive
Nc1cccnc1	inactive
Nn1cnnc1	inactive
C[C@]12CCC(=O)C[C@@H]1CC[C@@H]1[C@@H]2CC[C@]2(C)[C@@H](O)CC[C@@H]12	inactive
